# CYP2C9 inhib: human CYP2C9 inhibition. P11712. CYP2C9 Supersomes, luciferin-H conversion, luminescence. inhibition, % at 5 µM. actives 20% (n = 96,000). AID 777;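 active = blocking of liver enzyme CYP2C9 beyond about 50% at 5 µM, limit read from the data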
# Target sequence (P11712 whole entry, looked up): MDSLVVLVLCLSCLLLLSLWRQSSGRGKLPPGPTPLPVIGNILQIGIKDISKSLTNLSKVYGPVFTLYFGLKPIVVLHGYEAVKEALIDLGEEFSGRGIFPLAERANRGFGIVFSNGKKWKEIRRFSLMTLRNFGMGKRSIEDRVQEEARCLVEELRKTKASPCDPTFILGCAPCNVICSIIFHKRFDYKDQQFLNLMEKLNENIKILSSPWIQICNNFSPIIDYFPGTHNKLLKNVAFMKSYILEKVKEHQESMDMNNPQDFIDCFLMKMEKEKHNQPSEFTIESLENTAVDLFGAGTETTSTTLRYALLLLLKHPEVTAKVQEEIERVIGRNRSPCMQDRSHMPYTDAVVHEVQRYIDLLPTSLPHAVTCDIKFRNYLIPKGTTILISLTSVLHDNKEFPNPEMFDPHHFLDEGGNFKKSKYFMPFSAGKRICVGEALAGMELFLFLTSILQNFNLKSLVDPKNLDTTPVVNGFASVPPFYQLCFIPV
# CYP2C9 activ: CYP2C9 (human) activation. P11712. recombinant CYP2C9, luciferin-H conversion, luminescence; active compounds read high; factor 1 = untreated enzyme, 0 = blocked. activation factor at 5 µM. actives 1.4% (n = 96,000). AID 1024;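 active = activation factor of 2 or more for CYP2C9 at a 5 µM dose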;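 note: 0 = sulfaphenazole-blocked wells and 1 = vehicle-only wells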
# PostGolgi yeast: growth inhibition of a yeast mutant, post-Golgi transport screen; actives 0.9% (n = 98,000); AID 739; inhibition, % at 10 µM; post-Golgi transport phenotypic cell assay;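 note: yeast cells grown in 1536-well plates; yeast grown about 18 h at 30C before absorbance read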
# CYP2C19 act: activators of human cytochrome P450 2C19 | P33261 | recombinant CYP2C19, luciferin-H EGE luminescence; active compounds read high; 0 = fully inhibited enzyme, 1 = untreated enzyme | activation factor at 5 µM | 96,000 tested, under 10 active | AID 1025;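 active = activation factor of at least 2 at 5 µM in the primary screen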;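 note: 0 = wells with 2.5 mM tranylcypromine and 1 = vehicle-only wells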
# PostGolgi ctrl: growth of the yeast control strain, post-Golgi counter-screen; efflux-deficient yeast background strain, growth absorbance A615, 16 h; inhibition, % at 10 µM; actives 5% (n = 98,000); AID 738
# CYP2C19 inhib: inhibitors of human CYP2C19 | CYP2C19 Supersomes, luciferin-H EGE luminescence, 30 min | inhibition, % at 5 µM | actives 21% (n = 96,000) | AID 778;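 active = CYP2C19 inhibition above a set limit at 5 µM in the primary screen, cut at about 50% in these data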;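 note: plate controls were negative control wells for no effect and 2.5 mM tranylcypromine positive control for full effect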
# Numbers without * were called inactive; x = no result given. Sampled rows, rich in hits. Any-hit rate of the full collection: about 32%. Cut-off read from the data, not from the text of the source, unless noted: active = inhibition above about 30%; inactive = the rest.
SMILES,CYP2C9 inhib,CYP2C9 activ,PostGolgi yeast,CYP2C19 act,PostGolgi ctrl,CYP2C19 inhib
O=C(CCc1ccccc1)NNC(=S)NC(=O)c1ccc(Cl)cc1,43,0.6,12,0.8,26,20
CCOc1cc(C)c(S(=O)(=O)Nc2ccc(Cl)cn2)cc1C,95*,0.1,1,0.2,58*,78*
CC1(C)NC(=O)N(CCOCCOc2c(Cl)cc(Cl)cc2Cl)C1=O,40,0.6,-5,0.4,4,56*
O=C(c1ccccc1)n1nc(-c2ccccc2)nc1NCc1ccco1,47,0.5,0,0.7,8,33
CCCOc1ccccc1-n1sc2c(c1=S)-c1cc(OC)cc3c1N(C(=O)C3=O)C2(C)C,80*,0.2,1,0.4,0,62*
O=C1C2CC=CCC2C(=O)N1c1n[nH]c(Cc2ccccc2)n1 (configuration not stated),-6,1.1,0,1,15,-2
O=C(NC1CCS(=O)(=O)C1)Oc1ccc(Cl)cc1 (configuration not stated),-10,1.1,17,1.1,7,-9
CC(C)CC(c1nnnn1CC1CCCO1)N1CCN(Cc2ccc3c(c2)OCO3)CC1 (configuration not stated),-9,1.1,0,0.9,-3,12
COc1ccc(OC)c(Nc2cc(C)nc3ccccc23)c1,50,0.5,2,0.4,2,56*
CCn1cc(Br)c(C(=O)Nc2ccc(F)c(Cl)c2)n1,75*,0.3,-1,0.1,9,92*
O=C(CSc1ncn[nH]1)Nc1ccc(Cl)c(Cl)c1,27,0.7,4,0.4,5,63*
Cc1nnc(NC(=O)c2ccc(C)c(S(=O)(=O)N3CCCCCC3)c2)s1,-9,1.1,-5,1,6,-4
COc1ccc(S(=O)(=O)N2CCCC2C(=O)Nc2nc3c(s2)CCCC3)cc1 (configuration not stated),80*,0.2,-3,0.6,15,40
CC(C)(C)NC(=O)C1Cc2ccccc2CN1C(=O)Nc1cccc(Cl)c1 (configuration not stated),31,0.7,1,0.6,-1,41
COc1cc2nc(=S)n3[nH]c(CCn4nc(C)cc4C)nc3c2cc1OC,44,0.6,4,0.7,-2,30
Cc1ccc(S(=O)(=O)NCc2ccc(C(=O)N(C)CCC#N)cc2)cc1,27,0.7,-1,0.9,5,10
CCS(=O)(=O)n1nc(-c2ccc(Cl)cc2)nc1N,8,0.9,-3,0.5,12,53*
COc1ccccc1N1CCN(C(CNS(=O)(=O)c2ccc(C)cc2)c2cccnc2)CC1 (configuration not stated),18,0.8,-3,0.4,4,58*
O=C(O)CCC(NS(=O)(=O)c1ccc(-c2ccccc2)cc1)C(=O)O (configuration not stated),-13,1.1,-1,1,-1,-3
COc1ccc(C2CC(=O)N3CN(c4ccccc4F)CSC3=C2C#N)cc1OC (configuration not stated),84*,0.2,-10,0.9,3,8
Clc1ccc(-c2cc(COc3ccc4ccccc4c3)no2)cc1,12,0.9,-2,0.8,5,22
CC(=O)Nc1sc(C)c(C)c1CN1CCN(S(=O)(=O)c2ccccc2)CC1,6,0.9,-14,0.9,5,9
O=C(CSc1nc2ccccc2nc1SCC(=O)N1CCCCC1)N1CCCCC1,95*,0,-6,0.8,6,20
COc1ccccc1CNC(=O)c1c(N)n(CCCN2CCOCC2)c2nc3ccccc3nc12,34,0.7,12,0.7,20,32
O=C(CCCOc1ccccc1)N1CCN(c2ccccc2)CC1,78*,0.2,-3,0.4,17,62*
SMILES,CYP2C9 inhib,CYP2C9 activ,PostGolgi yeast,CYP2C19 act,PostGolgi ctrl,CYP2C19 inhib
CC(=O)c1cc2c(cc1NC(=O)CN1CCN(c3ccc(F)cc3)CC1)OCO2,40,0.6,2,1,14,0
Cc1cc(NC(=O)c2cnn3c(C(F)(F)F)cc(-c4ccc(Br)cc4)nc23)no1,34,0.7,0,0.8,9,24
COc1ccc(C2CC(=O)N3CN(c4ccc(C)c(Cl)c4)CSC3=C2C#N)cc1 (configuration not stated),98*,0,9,0.2,9,77*
O=C(NCC1CCCO1)c1ccccc1-c1nc(-c2ccccc2)no1 (configuration not stated),58*,0.4,0,0.8,3,24
COc1ccc(NC(=O)CCOc2ccccc2)c(OC)c1,-30,1.3,1,0.3,14,73*
CC(=O)OCC(=O)NCc1ccc2c(c1)OCO2,-3,1,-6,0.9,30*,5
COc1ccc(OC)c(C2CC(=O)N3CN(c4ccccc4)CSC3=C2C#N)c1 (configuration not stated),60*,0.4,0,0.6,7,41
CCOC(=O)N1CCC(NC(=O)Cn2c3ccccc3c3cn[nH]c(=O)c32)CC1,1,1,-18,0.9,7,6
COc1ccc(N(CC(=O)O)S(=O)(=O)c2cccnc2)cc1,-23,1.2,3,1.2,7,-20
CN(C(=O)COc1ccccc1)c1nnc(-c2cccnc2)s1,23,0.8,20,0.7,7,34
COc1ccccc1NC(=O)NCCN1C(=O)C2C3C=CC(C3)C2C1=O (configuration not stated),3,1,-7,0.3,42*,66*
CC(=O)Nc1ccc(-n2c(C)c(C(C)=O)c(C(C)=O)c2C)cc1,-3,1,0,1.1,7,-6
Cn1c(SCC(N)=O)nnc1C1CCN(S(=O)(=O)c2ccccc2C(F)(F)F)CC1,-103,2*,3,1,-4,-5
O=C(O)c1cnc(-c2ccccc2)nc1Sc1ccc(Cl)cc1Cl,53*,0.5,-4,1.1,30,-7
Cc1cc(C(=O)COC(=O)CCc2nc3ccccc3s2)c(C)n1C,-86,1.9,14,0.9,-9,15
Cc1cccc(-n2c(SCC(=O)Nc3ccc4c(c3)OCO4)nnc2-c2ccoc2C)c1,8,0.9,-3,1,2,1
Cc1ccc(S(=O)(=O)N2CCN(CC(=O)NC3CCCc4ccccc43)CC2)c(C)c1 (configuration not stated),-4,1,0,0.5,33*,52*
Cc1nn(Cc2c(F)c(F)c(F)c(F)c2F)c(C)c1NC(=O)c1c([N+](=O)[O-])cnn1C,2,1,15,0.8,2,16
O=S(=O)(NC1CCN(Cc2ccccc2)CC1)c1cccc(S(=O)(=O)N2CCOCC2)c1,31,0.7,1,0.5,14,54*
CN(C)c1nc(NCc2ccccc2)nc(Oc2ccc(=O)[nH]n2)n1,14,0.9,-6,0.4,-3,60*
CCOC(=O)N1CCN(S(=O)(=O)c2cc(-c3nn4c(C)nnc4c4ccccc34)ccc2C)CC1,80*,0.2,2,0.4,6,56*
CCNc1sc(C(=O)c2cccs2)c(N)c1-c1nc2ccccc2s1,90*,0.1,1,0.5,36*,53*
Cc1ccc(S(=O)(=O)N2CCC[C@H]2C(=O)OC(C)C(=O)Nc2ncc(Cl)cc2Cl)cc1 (some centres not stated),-23,1.2,0,0.3,10,71*
